The list is not random: actives were taken first. Their share in the collection is about 11%.
G9a inh: inhibitors of human histone lysine methyltransferase G9a | 8.8% of 350,000 active | Q96KQ7 | Potency, µM (series often up to 102 µM), most hits filed as inhibitors | G9a H3K9 monomethylation, AlphaScreen, 2 h; note: nearly all actives have a fitted effect of over 75% in size
Target sequence (Q96KQ7 913-1193 limits assumed): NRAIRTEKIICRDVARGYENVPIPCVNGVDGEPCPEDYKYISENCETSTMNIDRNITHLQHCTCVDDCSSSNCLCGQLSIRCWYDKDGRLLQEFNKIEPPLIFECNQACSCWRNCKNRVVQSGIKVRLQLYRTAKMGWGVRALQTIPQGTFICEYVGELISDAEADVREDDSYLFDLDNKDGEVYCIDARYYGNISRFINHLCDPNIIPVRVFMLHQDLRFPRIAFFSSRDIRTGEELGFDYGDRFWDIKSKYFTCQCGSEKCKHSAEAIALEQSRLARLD
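G9a (20 nM) was preincubated 15 min with compound, then reacted 2 h at room temperature with 500 nM biotin-H3K9 peptide and 20 µM SAM. Monomethyl-H3K9 detected by AlphaScreen using anti-H3K9me1 antibody.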
Tau fluor counter: counter-screen for tau fibril formation inhibitors | tau K18 P301L Alexa594 fluorescence, heparin fibrillization | Potency, µM (top dose mostly 57.7 µM) | 0.93% of 280,000 active | AID 1463; note: nearly all actives have a fitted effect of over 55% in size
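Human tau K18 P301L (15 uM unlabeled, 0.24 uM Alexa 594-labeled) in 100 mM sodium acetate pH 7 with 20 uM heparin, 6 hr at 37 C. ThT 30 uM added, 1 hr ambient; Alexa 594 FP and total fluorescence read at 555/632 nm.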
Sfp inh: Sfp phosphopantetheinyl transferase inhibition. Q9F4F7. Biochemical Sfp PPTase activity, qHTS. Potency, µM, most hits filed as inhibitors. 3.5% of 310,000 active;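 note: the enzyme is Sfp with the accession as filed and its product quenches rhodamine fluorescence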
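Reaction rates are the 30-min fluorescence difference (ex 525, em 598 nm) in wells containing 15 nM Sfp, 5 uM rhodamine-CoA and 12.5 uM BHQ-2-YbbR at pH 7.6 with 10 mM MgCl2.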
Tau fibril ThT: tau fibrillization inhibition (ThT binding) | 2.1% of 270,000 active | Potency, µM (titrated, usually from 57.4 µM), hits mostly inhibitors | P10636 | recombinant tau K18 P301L (four-repeat tau fragment), heparin-induced fibrillization, ThT fluorescence; note: nearly all actives have a fitted effect of over 55% in size
Target sequence (P10636 561-689 P618L limits assumed): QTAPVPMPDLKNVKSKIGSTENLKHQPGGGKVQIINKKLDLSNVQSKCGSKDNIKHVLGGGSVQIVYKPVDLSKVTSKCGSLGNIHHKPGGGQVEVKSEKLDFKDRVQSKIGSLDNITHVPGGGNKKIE
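K18 P301L tau (15 uM + 0.24 uM Alexa 594-tagged), heparin 20 uM, NaOAc pH 7, 6 h 37 C; ThT 30 uM, 1 h RT, ex 450/em 510 nm.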
Coupling enz: counter-screen for Giardia aldolase inhibitors: coupling enzyme system; 0.67% of 290,000 active; AID 2472; activity change, negative = inhibition, % at 58.2 µM, hits read low; coupling enzyme system counterscreen, AmpLite Red fluorescence; in the data active = activity change below about -30%
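Final compound at 57.5 uM, incubated 10 min at RT with coupling enzyme reagent (glyceraldehyde-3-phosphate), then 20 min with substrate and AmpLite Red detection. Fluorescence read at 525/598 nm; tests interference with the coupling assay, not aldolase inhibition.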
Tau FP inhib: tau fibrillization inhibition (FP); P10636; K18 P301L tau heparin fibrillization, Alexa594 FP, 6 h; Potency, µM (series often up to 57.7 µM), usual class: inhibitors; 0.39% of 280,000 active; AID 1468; note: nearly all actives have a fitted effect of over 55% in size
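K18 P301L tau (15 uM unlabeled/0.24 uM Alexa 594-labeled, final) + compound + heparin 20 uM final; 100 mM NaOAc pH 7; 6 hr 37 C; ThT 30 uM final added, 1 hr RT; FP ex 555/em 632 nm.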
Each line names hits and unclear results; the compound was inactive in the other large screens; ! = not active in a repeat; [ ] = dose if it differs, or a comment. Unless noted, calls come from the whole dose curve; as a rule, active = well fitted curve in the direction sought with a large enough effect; inconclusive = small, poorly fitted or top-dose-only effect, or another doubt; inactive = no such curve, though single readings can be large; an effect the other way counts as inactive or inconclusive.

c1csc(-c2cn3ccc4ccccc4c3n2)c1	G9a inh inconclusive, Tau fibril ThT 10µM
CCOc1cc(C#N)c(-n2nnc3c(sc4nc(C)cc(C)c43)c2=O)cc1OCC	G9a inh 16µM (no result: Sfp inh, Coupling enz)
CC(C)Cn1c(=O)[nH]c2ccccc21	none
COc1ccccc1-c1nc(NCc2ccccc2)c2ccccc2n1	Sfp inh inconclusive (no result: G9a inh)
Cc1cccc(Cn2c(C)c(CNC3CCCCCC3)c(C(=O)O)c2C)c1	none (no result: Sfp inh, Coupling enz)
C=CCOc1ccc(C(=O)Nc2ncn[nH]2)cc1	none (no result: Tau fluor counter, Tau fibril ThT, Tau FP inhib)
O=C(Nc1cccc(Cl)c1)N1CCCC1	none
CN(C)CCNC(=O)/C(=N\O)c1ccccn1	G9a inh 50.1µM, Sfp inh inconclusive
COc1ccc(NC(=O)c2ccc(NCCCN3CCOCC3)c([N+](=O)[O-])c2)cc1	Sfp inh inconclusive, Tau fibril ThT 15.8µM
COc1cccc(CNC(=O)CC2C(=O)NCCN2CCCc2ccccc2)c1 (centres undefined)	G9a inh 50µM (no result: Tau fluor counter, Tau fibril ThT, Tau FP inhib)
COc1cc(NC(=O)CSc2nnc3c(C)cc4cc(C)cc(C)c4n23)c(C(=O)O)cc1OC	none (no result: G9a inh)
CCOC(=O)Cc1csc(NC(=O)Nc2ccc(OC(F)(F)F)cc2)n1	Tau fluor counter inconclusive, Tau FP inhib inconclusive (no result: G9a inh)
CC(=O)Nc1ccc(S(=O)(=O)NCCSc2ccccn2)cc1	G9a inh 2.5µM
Cc1cc(S(=O)(=O)Nc2nc(CN3CCOCC3)nc3sc4c(c23)CCC4)cc(C)c1C	G9a inh 44.7µM (no result: Tau fluor counter, Sfp inh, Tau fibril ThT, Coupling enz, Tau FP inhib)
CCCN1C/C(=C/c2ccc3c(c2)OCO3)C(=O)/C(=C/c2ccc3c(c2)OCO3)C1	G9a inh inconclusive, Sfp inh 40µM, Tau fibril ThT 22µM, Tau FP inhib inconclusive
OC(COc1ccc(Cl)c2ccccc12)CN1CCN(c2ccccn2)CC1 (centres undefined)	Tau fluor counter inconclusive, Sfp inh 79µM, Tau fibril ThT inconclusive
Cc1sc2ncn(CC(=O)Nc3ccc(C(F)(F)F)cc3)c(=O)c2c1S(=O)(=O)N1CCN(C)CC1	none (no result: Sfp inh, Coupling enz)
CN1C(=O)C2(Oc3ccccc3C3CC(c4ccccc4)=NN32)c2ccccc21 (centres undefined)	G9a inh inconclusive, Tau fluor counter inconclusive, Tau fibril ThT inconclusive
Cc1cc([N+](=O)[O-])ccc1NC(=O)C(C)N1CCN(c2ccccn2)CC1 (centres undefined)	none
COc1ccc(Cl)cc1NC(=O)c1cnc2sc(N3CCOCC3)nn2c1=O	none (no result: Sfp inh, Coupling enz)
O=C(Nc1nnc(C2=COCCO2)o1)c1ccc(S(=O)(=O)N2CCCCC2)cc1	G9a inh inconclusive
COc1cccc(NC(=O)C(NCC(C)(C)CN(C)C)c2ccccc2)c1 (centres undefined)	G9a inh 11.2µM, Sfp inh 79.4µM
O=C(Oc1ccc(F)cc1)c1ccc2c(=O)n3c(nc2c1)CCC3	G9a inh 50µM (no result: Tau fluor counter, Sfp inh, Tau fibril ThT, Coupling enz, Tau FP inhib)
CCN(CC)S(=O)(=O)c1cccc(-c2cn3cc(C)ccc3n2)c1	G9a inh inconclusive
COC(=O)CCC(=O)OC1(C)C(=O)C=C2C=C(C3CC3)N(CCCCO)C=C2C1=O (centres undefined)	Coupling enz -40!
Cc1cc(C)cc(-n2c(SCC(=O)N3CCC(C)CC3)nc3c([nH]c4ccccc43)c2=O)c1	none (no result: Sfp inh, Coupling enz)
COc1ccccc1C(=O)N/C(=C/c1ccco1)C(=O)Nc1cccc(C(=O)O)c1	G9a inh inconclusive, Sfp inh 50µM (no result: Tau fluor counter, Tau fibril ThT, Tau FP inhib)
COc1ccccc1Nc1ccc(Nc2ccccc2OC)nn1	G9a inh 50.1µM, Tau fluor counter inconclusive, Tau fibril ThT inconclusive
Cc1ccc(S(=O)(=O)N2CCN(C(=O)c3ccc4nc[nH]c4c3)CC2)cc1	none (no result: Tau fluor counter, Sfp inh, Tau fibril ThT, Coupling enz, Tau FP inhib)
COc1ccc(-n2nnnc2SCC(=O)NCc2ccco2)cc1OC	G9a inh 50.1µM
CC1CN(CCOCCOc2ccccc2-c2ccccc2)CC(C)O1 (centres undefined)	G9a inh 1.8µM, Sfp inh 45µM (no result: Tau fluor counter, Tau fibril ThT, Tau FP inhib)
CC1CC(C)CN(C(=O)CSC2=Nc3ccccc3C3=NC(Cc4c[nH]c5ccccc45)C(=O)N23)C1 (centres undefined)	G9a inh inconclusive, Tau fibril ThT inconclusive
COc1ccc(S(=O)(=O)c2cc3cc(OC)ccc3oc2=O)cc1	none (no result: Sfp inh, Coupling enz)
O=C(OC[C@H]1O[C@@H](OC(=O)c2cc(O)c(O)c(OC(=O)c3cc(O)c(O)c(O)c3)c2)[C@H](OC(=O)c2cc(O)c(O)c(OC(=O)c3cc(O)c(O)c(O)c3)c2)[C@@H](OC(=O)c2cc(O)c(O)c(OC(=O)c3cc(O)c(O)c(O)c3)c2)[C@@H]1OC(=O)c1cc(O)c(O)c(OC(=O)c2cc(O)c(O)c(O)c2)c1)c1cc(O)c(O)c(OC(=O)c2cc(O)c(O)c(O)c2)c1	G9a inh 1.4µM (no result: Tau fluor counter, Sfp inh, Tau fibril ThT, Coupling enz, Tau FP inhib)
Cc1cc(=O)n2[nH]c(NC(=O)c3cccc(Cl)c3)nc2n1	G9a inh inconclusive (no result: Sfp inh, Coupling enz)
Cc1ccc(SCC(=O)Nc2ccc(S(=O)(=O)Nc3nccs3)cc2)cc1	G9a inh 13µM
CCc1cccc(NC(=O)Cn2nc(-c3cc(C)ccc3C)ccc2=O)c1	Tau fluor counter inconclusive, Tau fibril ThT inconclusive (no result: Sfp inh, Coupling enz)
Cc1c(O)ccc(-c2n[nH]c(C(=O)O)c2-c2nc3ccccc3s2)c1O	G9a inh 45µM, Tau fibril ThT inconclusive
NS(=O)(=O)c1ccc(NC2=CC(c3ccc([N+](=O)[O-])cc3)N(c3ccc(S(N)(=O)=O)cc3)C2=O)cc1 (centres undefined)	G9a inh 22µM, Tau fluor counter 13µM[quencher], Sfp inh 11µM, Tau fibril ThT inconclusive
Cc1ccc(OCC(=O)Nc2cccc(O)c2)cc1C	none
CCc1ccc(CNC(=O)CN2C(=O)C3CCCCN3c3ccc(C(=O)N4CCCC4)cc32)cc1 (centres undefined)	none (no result: Sfp inh, Coupling enz)
COc1ccccc1OCC(=O)NCCS(=O)(=O)N1CCN(c2ccccc2OC)CC1	none (no result: Sfp inh, Coupling enz)
NC(=O)[C@@H]1CCCNc2c(F)cc([N+](=O)[O-])cc2C(=O)N[C@@H](CO)C(=O)NCC(=O)N1	G9a inh inconclusive
COC(=O)[C@H](Cc1ccccc1)NC(=O)O[C@H]1C(=O)c2cc(OC)ccc2O[C@@H]1c1ccc(OC)c(Br)c1	none (no result: G9a inh)
CCCN1CCC(NC(=O)CC2C(=O)NCCN2Cc2cccc(OC)c2)CC1 (centres undefined)	none (no result: Tau fluor counter, Tau fibril ThT, Coupling enz, Tau FP inhib)
COc1ccc(Cl)cc1Nc1nc(-c2sc(NC(=O)c3ccco3)nc2C)cs1	G9a inh inconclusive, Tau fluor counter inconclusive, Sfp inh inconclusive, Tau fibril ThT inconclusive
Cc1c(NC(=O)c2ccc(-c3ccccc3)cc2)cccc1C(=O)O	none
Cc1ccc(C)c(Cn2cc(S(=O)(=O)c3ccc(Cl)cc3)c(=O)c3cc(F)ccc32)c1	none (no result: Sfp inh, Coupling enz)
Cc1cccc(C#Cc2ccccc2)n1	G9a inh 20µM!, Sfp inh 50µM!
COc1cc(/C=N/NS(=O)(=O)c2ccc3ccccc3c2)ccc1OCc1ccc(C(=O)O)cc1	G9a inh 50µM, Tau fibril ThT inconclusive
Cc1cccn2c(=O)nc(SCC(=O)NC3CCCC3)nc12	none (no result: Tau fluor counter, Sfp inh, Tau fibril ThT, Coupling enz, Tau FP inhib)
COc1ccc(-n2c(CN3CCN(c4ccccn4)CC3)nc3ccc([N+](=O)[O-])cc3c2=O)c(OC)c1	G9a inh 32µM, Tau fibril ThT inconclusive
Cc1c(Cl)cccc1NC(=O)N1CCC(CN2CCCC2)CC1	none (no result: Sfp inh, Coupling enz)
